Screening data from PubChem BioAssay.
A selection: hits, their analogues and other compounds. The true share with any hit is near 19%.
HT1080NT lethal = kills 2HG-producing HT-1080-NT fibrosarcoma cells | hit rate 1.6% among 360,000 | HT-1080-NT fibrosarcoma viability, CellTiter-Glo ATP luminescence, 48 h | Potency, µM (highest dose often 46.1 µM), for the others: top-dose activity, negative = less viability, actives largely listed as cytotoxic;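 also: NT is the 2HG producing partner of a matched IDH1 knockdown line; potency is read from the fitted curve at half-maximal effect; 0% = DMSO-treated cells and -100% = media-only wells without cells; nearly all actives have a fitted effect of over 55% in size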
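Toxicity toward the 2HG-producing NT line was scored as %Activity, normalised to DMSO and no-cell wells, from CellTiter-Glo luminescence after 48 hours' treatment.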
HT1080 IDH1KD tx = toxicity to HT-1080 IDH1 knockdown cells (counter line); Potency, µM (doses to about 46.1 µM), for inactives: top-dose activity, negative = toxicity, usual class: cytotoxic; AID 686971; hit rate 2% among 360,000; HT-1080 IDH1 knockdown viability, ATP luminescence, 48 h;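 also: potency is read from the fitted curve at half-maximal effect; 0% = DMSO wells and -100% = cell-free medium wells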
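CellTiter-Glo luminescence after 48 h compound exposure at 37 degrees C of IDH1-knockdown HT-1080 cells in 5% FBS RPMI. %Activity scaled between DMSO wells and cell-free media wells, with curves fitted and assigned curve classes.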
IL-1B inflam inh = inhibitors of inflammasome signaling (IL-1 beta secretion); THP-1 LPS/ATP IL-1B secretion, AlphaLISA, 16 h; active compounds read low; activity change, % at 57.5 µM; hit rate 4.7% among 360,000; in the data active = activity change below about -50%; inconclusive = mostly about -30% to -49%
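THP-1 cells pretreated 1 hr with compounds (up to 57.5 uM final), then stimulated with LPS (250 ng/mL final) plus ATP (1.25 mM final); secreted IL-1B measured by AlphaLISA after 16 hr, decreased signal indicating inhibition.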
DT40 TDP1 no CPT = qHTS for Inhibitors of human tyrosyl-DNA phosphodiesterase 1 (TDP1): qHTS in cells in absence of CPT; DT40 Tdp1-/- hTDP1 cells, no CPT, ATP luminescence, 48 h; Potency, µM (series often up to 46.2 µM), without a hit: at the highest dose activity change, negative = growth inhibition, actives largely listed as inhibitors; hit rate 15% among 420,000; also: potency is read from the fitted curve at half-maximal effect; nearly all actives have a fitted effect of over 55% in size
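Camptothecin absent (DMSO only). Human TDP1-complemented DT40 knockout cells, 400 cells/well, 37 °C for minimum 48 hr; ATP measured via CellTiter-Glo, 30 min dark incubation, luminescence.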
DT40 TDP1 CPT = growth inhibition of DT40 Tdp1-/-;hTDP1 cells with camptothecin (screen for TDP1 inhibitors) | Potency, µM (top dose mostly 46.2 µM), for the others: at the top dose activity change, negative = growth inhibition, usual class: inhibitors | chicken DT40 Tdp1-/-;hTDP1 cells + 20 nM CPT, ATP luminescence, 48 h | hit rate 12% among 420,000 | AID 686979; also: potency is read from the fitted curve at half-maximal effect; nearly all actives have a fitted effect of over 55% in size
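Cell growth measured by CellTiter-Glo luminescence after a minimum 48 h, 37 C compound exposure with 20 nM CPT in Tdp1-knockout DT40 cells stably expressing hTDP1, seeded 400/well; qHTS titration format.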
* marks the source's active call; other numbers are inactive results; [ ] = remark or other dose. Unless noted, calls follow the shape of the dose curve; as a rule, active = well fitted curve in the direction sought with a large enough effect; inconclusive = small, poorly fitted or top-dose-only effect, or another doubt; inactive = no such curve, though single readings can be large; an effect the other way counts as inactive or inconclusive. Unless noted, % is scaled to controls: 0 for no effect and ±100 for the full control effect.

`CN(C)CCN(C(=O)c1ccc2c(c1)OCCO2)c1nc2cc3c(cc2s1)OCO3` gave HT1080NT lethal -3%, HT1080 IDH1KD tx -5%, IL-1B inflam inh -54*, DT40 TDP1 no CPT -12% and DT40 TDP1 CPT -10%.
`C#CCNC(=O)C1=C[C@@H](c2ccc(C#C)cc2)C[C@@H](OCc2ccc(CO)cc2)O1` gave HT1080NT lethal 0%, HT1080 IDH1KD tx 11%, IL-1B inflam inh 16, DT40 TDP1 no CPT -18% and DT40 TDP1 CPT inconclusive.
Screening CN1C(=O)/C(=C/c2ccccc2F)Sc2ccc(C(=O)N3CCCC3)cc21 returned HT1080NT lethal inconclusive, HT1080 IDH1KD tx inconclusive, IL-1B inflam inh -75*, DT40 TDP1 no CPT inconclusive and DT40 TDP1 CPT inconclusive.
For COc1cc(/C=N/Nc2ccccn2)ccc1OCC(C)C the results were HT1080NT lethal -13%, HT1080 IDH1KD tx -27%, IL-1B inflam inh -22, DT40 TDP1 no CPT 10µM* and DT40 TDP1 CPT inconclusive.
For CC(C)(C)C(=O)Nc1ccc2nc(SCc3ccccc3)sc2c1 the results were DT40 TDP1 no CPT 21µM* and DT40 TDP1 CPT inconclusive.
Screening CCC(=O)N1CCc2cc(S(=O)(=O)N3CCN(c4cc(C)ccc4C)CC3)ccc21 returned HT1080NT lethal 15%, HT1080 IDH1KD tx 5%, IL-1B inflam inh 36, DT40 TDP1 no CPT -15% and DT40 TDP1 CPT 0%.
`Cc1cc(O)c2c(c1)C(=O)[C@@]13Oc4c5c(c(O)c6c(O)cc(C)cc46)C(=O)C[C@H](O)[C@H]5[C@@H]1[C@@H](O)CC(=O)C3=C2O` gave HT1080NT lethal inconclusive, HT1080 IDH1KD tx inconclusive, IL-1B inflam inh -5, DT40 TDP1 no CPT inconclusive and DT40 TDP1 CPT 15µM*.
`CCC(OC(=O)c1cc2sccc2n1C)C(=O)NCc1ccco1` (stereo unspecified) gave HT1080NT lethal -16%, HT1080 IDH1KD tx 13%, IL-1B inflam inh -5, DT40 TDP1 no CPT -17% and DT40 TDP1 CPT inconclusive.
For O=C(Cn1ncc2c(=O)oc3ccccc3c21)NC1CC1 the results were HT1080NT lethal -5%, HT1080 IDH1KD tx -1%, IL-1B inflam inh 15, DT40 TDP1 no CPT -26% and DT40 TDP1 CPT -1%.
Screening O=C(NCCCn1ccnc1)c1[nH]c(C(F)(F)F)nc1-c1ccccc1 returned HT1080NT lethal 20%, HT1080 IDH1KD tx 28%, IL-1B inflam inh -4, DT40 TDP1 no CPT 22% and DT40 TDP1 CPT 4%.
Cc1onc(-c2ccccc2)c1C(=O)N/N=C/c1ccc([N+](=O)[O-])s1 was read as HT1080NT lethal -8%, HT1080 IDH1KD tx inconclusive, IL-1B inflam inh -13, DT40 TDP1 no CPT 13µM* and DT40 TDP1 CPT 16µM*.
For CCS(=O)(=O)c1c([N+](=O)[O-])ncn1C the results were HT1080NT lethal inconclusive, HT1080 IDH1KD tx inconclusive, IL-1B inflam inh -12, DT40 TDP1 no CPT 7.3µM* and DT40 TDP1 CPT 5.2µM*.
Screening CN(C)S(=O)(=O)c1ccc(NC(=O)CSc2ncnc3ccccc23)cc1 returned HT1080NT lethal -12%, HT1080 IDH1KD tx -26%, IL-1B inflam inh -102*, DT40 TDP1 no CPT inconclusive and DT40 TDP1 CPT -27%.
For CCOc1ccccc1NC(=O)CCc1c(C)nn(-c2ccc(N3CCCCC3)nn2)c1C the results were HT1080NT lethal -1%, HT1080 IDH1KD tx -12%, IL-1B inflam inh -14, DT40 TDP1 no CPT 16µM* and DT40 TDP1 CPT 23µM*.
`CCN1CCc2c(OCC(=O)Nc3ccc(C)cc3)cccc2C1=O` gave HT1080NT lethal -3%, HT1080 IDH1KD tx 1%, IL-1B inflam inh -5, DT40 TDP1 no CPT -17% and DT40 TDP1 CPT -21%.
Cc1ccc(C2=Nc3ccccc3SC(c3cccc([N+](=O)[O-])c3)C2)cc1 (stereo unspecified) was read as HT1080NT lethal 8%, HT1080 IDH1KD tx 7%, IL-1B inflam inh -17, DT40 TDP1 no CPT 16µM* and DT40 TDP1 CPT inconclusive.
`CCC(C)(C(=O)Nc1c(C)cccc1C)N(C)C(=O)c1ccc2ccccc2n1` (stereo unspecified) gave HT1080NT lethal 14%, HT1080 IDH1KD tx 16%, IL-1B inflam inh 50, DT40 TDP1 no CPT 21% and DT40 TDP1 CPT -3%.
O=C1c2ccccc2NC(c2ccccc2O)N1Cc1ccco1 (stereo unspecified) was read as DT40 TDP1 no CPT 16µM* and DT40 TDP1 CPT inconclusive.
Cc1ccc(C)c(S(=O)(=O)N2CCN(C(=O)C(C)Sc3ccccc3)CC2)c1 (stereo unspecified) was read as HT1080NT lethal -3%, HT1080 IDH1KD tx -14%, IL-1B inflam inh 8, DT40 TDP1 no CPT inconclusive and DT40 TDP1 CPT inconclusive.
CCNC(=O)c1ccccc1SCc1ccccc1 was read as HT1080NT lethal -3%, HT1080 IDH1KD tx 12%, IL-1B inflam inh 0, DT40 TDP1 no CPT -6% and DT40 TDP1 CPT -19%.
`COc1ccccc1C(=O)Nc1ccc2nc(SCC(=O)N(C)C)sc2c1` gave HT1080NT lethal 21%, HT1080 IDH1KD tx 16%, IL-1B inflam inh -18, DT40 TDP1 no CPT inconclusive and DT40 TDP1 CPT -29%.
For CCCCNCc1cccn1-c1ccccc1 the results were HT1080NT lethal 10%, HT1080 IDH1KD tx 6%, IL-1B inflam inh -12, DT40 TDP1 no CPT -19% and DT40 TDP1 CPT -6%.
O=C1NC(Cc2ccccc2)C(=O)N1Cc1ccccc1 (stereo unspecified) was read as HT1080NT lethal 9%, HT1080 IDH1KD tx 10%, IL-1B inflam inh -7, DT40 TDP1 no CPT -18% and DT40 TDP1 CPT 4%.
For Cc1c(-c2ccc(Cl)cc2)oc(=O)c2c(N)n(-c3ccccc3)nc12 the results were HT1080NT lethal 0%, HT1080 IDH1KD tx -17%, IL-1B inflam inh 0, DT40 TDP1 no CPT 7.3µM* and DT40 TDP1 CPT inconclusive.
`Clc1cccc(C[n+]2cc(-c3ccccc3)n3c2CCC3)c1` gave HT1080NT lethal 0%, HT1080 IDH1KD tx inconclusive, IL-1B inflam inh -4, DT40 TDP1 no CPT 2.6µM* and DT40 TDP1 CPT 2.9µM*.
`C#CC[N+](C)(C)CC#Cc1ccc(Cl)cc1` gave HT1080NT lethal inconclusive, HT1080 IDH1KD tx inconclusive, IL-1B inflam inh -67*, DT40 TDP1 no CPT -29% and DT40 TDP1 CPT -11%.
`COc1ccccc1N1CCN(C(=O)CN2C(=O)C3CCCCC3C2=O)CC1` (stereo unspecified) gave HT1080NT lethal 4%, HT1080 IDH1KD tx 0%, IL-1B inflam inh 4, DT40 TDP1 no CPT -11% and DT40 TDP1 CPT -3%.
Cc1cc(OCC(=O)NCCc2c[nH]c3ccccc23)c2c(C)cc(=O)oc2c1 was read as HT1080NT lethal 8%, HT1080 IDH1KD tx 1%, IL-1B inflam inh -90*, DT40 TDP1 no CPT inconclusive and DT40 TDP1 CPT inconclusive.
